Only a selection was taken, and hits are over-represented in it overall.
Peg3 imprint: induces erasure of genomic imprints in mouse ES cells; mouse ES Peg3-LacZ reporter, beta-gal luminescence, 40 h; 0.02% of 110,000 active; Potency, µM (doses to about 60.7 µM), for the others: at the top dose activity change, positive = activation, most hits filed as activators; AID 1948; note: potency is the fitted concentration of half-maximal effect
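Each well holds 300 Peg3LacZ-Neo (maternal) female ES cells incubated 40 h at 37C, 5% CO2. LacZ is measured by BetaGlo luminescence, with AC50 and maximum efficacy derived from dose-response curves.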
IMPase cell inh: membrane-permeable compound that blocks inositol monophosphatase; CHO-M1 cells, IP1 accumulation, HTRF TR-FRET ratio; P97697; inhibition (IP1 accumulation), % at 46.1 µM; 120,000 tested, under 10 active; active = well fitted curve in the direction sought with a large enough effect in the signal ratio, not every such curve was filed as active; inconclusive = small, poorly fitted or top-dose-only effect, or a change in a side signal; inactive = no such curve, though single readings can be large or run the other way; the % refers to the signal ratio;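 note: cells stimulated with carbachol in lithium chloride buffer; plate controls were DMSO basal wells for no effect and reference inhibitor wells for full effect; higher means more IMPase inhibition seen as more IP1 and lower FRET ratio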
Target sequence (P97697 whole entry, looked up): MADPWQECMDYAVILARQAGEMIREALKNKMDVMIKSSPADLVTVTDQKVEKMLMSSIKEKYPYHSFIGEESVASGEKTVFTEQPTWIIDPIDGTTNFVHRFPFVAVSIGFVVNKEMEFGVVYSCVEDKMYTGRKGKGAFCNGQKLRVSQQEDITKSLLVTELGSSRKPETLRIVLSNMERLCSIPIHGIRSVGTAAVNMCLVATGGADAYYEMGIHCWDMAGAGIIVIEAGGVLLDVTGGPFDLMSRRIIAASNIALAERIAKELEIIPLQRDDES
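Cellular IMPase inhibition is scored as a rise in cytosolic IP1, detected by competitive TR-FRET between d2-labelled IP1 and a europium anti-IP1 antibody. M1-expressing CHO cells were stimulated with carbachol for 30 min at 37C, with lithium (50 mM LiCl) present in the buffer.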
p53ts 32C tox: cytotoxicity in p53ts cells at permissive temperature. AID 924. Potency, µM (doses to about 46.1 µM), for inactives: at the highest dose activity change, negative = cytotoxicity, hits mostly cytotoxic. 0.93% of 130,000 active. H1299-p53A138V at 32C, ATP luminescence viability, 24 h;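 note: potency is the fitted concentration of half-maximal effect; 0% = DMSO and -100% = full killing by reference compound; nearly all actives have a fitted effect of over 55% in size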
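H1299-p53 A138V cells (temperature-sensitive p53) exposed 24 h to up to 46 uM compound at 32C, where p53 is wild-type in conformation. Viability read as ATP luminescence and normalised to DMSO and 100 uM tamoxifen. AC50 fitted with the Hill equation.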
p53ts 39C kill: cytotoxicity in p53ts cells at nonpermissive temperature | 1.5% of 130,000 active | Potency, µM (highest dose often 46.1 µM), for inactives: top-dose activity change, negative = cell killing, actives largely listed as cytotoxic | H1299-p53A138V viability at 39C, ATP luminescence, 24 h; note: potency is the fitted concentration of half-maximal effect; % is set by controls: 0 for no effect and ±100 for the full control effect; nearly all actives have a fitted effect of over 55% in size
IkB signaling: inhibitors of IkB signaling in ABC-DLBCL cells. ABC-DLBCL IkBa-CBG/CBR dual luciferase ratio, 4 h; response scale: scaled: untreated 0%, proteasome inhibitor 100%. Potency, µM (doses to about 57.1 µM), without a hit: at the highest dose IkBa stabilization activation. 0.04% of 110,000 active. AID 445; active = well fitted curve in the direction sought with a large enough effect in the signal ratio, not every such curve was filed as active; inconclusive = small, poorly fitted or top-dose-only effect, or a change in a side signal; the % refers to the signal ratio;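 note: potency is the fitted concentration of half-maximal effect; the direction sought is a rising ratio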
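Curves were fitted separately to fusion (green), unfused (red) and ratio luminescence, then classed by r2, magnitude and activity. Cells: OCI-Ly3, 4 h compound plus doxycycline at 37C; 10 uM MG-132 defined full response.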
FLuc inh: inhibitors of firefly luciferase; 2.2% of 72,000 active; Potency, µM (highest dose often 57.1 µM), for the others: top-dose activity change, negative = inhibition, usual class: inhibitors; AID 411; P08659; purified firefly luciferase, luminescence, 8 min; note: potency is the fitted concentration of half-maximal effect; % is set by controls: 0 for no effect and ±100 for the full control effect; nearly all actives have a fitted effect of over 40% in size
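Compounds were tested as concentration series (qHTS) against purified P. pyralis luciferase with luciferin and 10 uM ATP in 50 mM imidazole pH 7.2, 50 mM KCl, 7 mM MgCl2, 0.01% Tween 20, 0.05% BSA. Luminescence was read after 8 min at ambient temperature.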
Active calls of the source: *; [ ] = dose if it differs, or a comment. Unless noted, calls come from the whole dose curve; as a rule, active = well fitted curve in the direction sought with a large enough effect; inconclusive = small, poorly fitted or top-dose-only effect, or another doubt; inactive = no such curve, though single readings can be large; an effect the other way counts as inactive or inconclusive.

For C/C(CCN1CCCCc2nc(C)c(C)cc21)=N\OC[C@@H](O)COCc1ccco1 the results were p53ts 32C tox 10%[9.22 µM], p53ts 39C kill 0%[9.22 µM] and FLuc inh -3%[11.4 µM].
CCOc1ccc(-c2cc(C(=O)NCCc3ccc(C)cc3)c3ccccc3n2)cc1 was read as Peg3 imprint -13%[10.9 µM], p53ts 32C tox -20%, p53ts 39C kill 16µM* and IkB signaling -2%.
CCN(Cc1ccccc1)S(=O)(=O)c1ccc(C(=O)Nc2nnc(-c3ccccc3OC)o2)cc1 was read as Peg3 imprint -15%, IMPase cell inh -6, p53ts 32C tox -2%, p53ts 39C kill 13µM*, IkB signaling -1% and FLuc inh 1%.
For Cc1ccccc1NC(=O)c1ccc(NC(=O)c2ccco2)cc1 the results were Peg3 imprint -20%, IMPase cell inh -8, p53ts 32C tox 5%, p53ts 39C kill -8%, IkB signaling 4% and FLuc inh -3%.
Screening Cc1cccc(N2CCN(c3ncnc4c3cnn4-c3ccc(Cl)cc3)CC2C)c1 (stereo unspecified) returned Peg3 imprint 2%[10.9 µM], p53ts 32C tox inconclusive, p53ts 39C kill 16µM* and IkB signaling inconclusive.
Screening CN(c1cccc(NC(=O)Nc2cccc(Cl)c2)c1)S(C)(=O)=O returned Peg3 imprint 6%, IMPase cell inh -4, p53ts 32C tox -20%, p53ts 39C kill -24%, IkB signaling inconclusive and FLuc inh 10µM*.
For O=C1C(c2ccncc2)=C(O)c2ccccc21 the results were Peg3 imprint inconclusive, IMPase cell inh 3[1.84 µM], p53ts 32C tox 3.2µM*, p53ts 39C kill 6.3µM*, IkB signaling inconclusive and FLuc inh 13µM*.
COc1ccc(/C=C/C(=O)O)cc1 was read as Peg3 imprint -1%.
Screening Cc1ccc(-c2cc3nc4c(c(=O)n3[nH]2)CCCC4)cc1 returned Peg3 imprint -25%, p53ts 32C tox inconclusive, p53ts 39C kill inconclusive, IkB signaling -1% and FLuc inh 4µM*.
For CCOC(=O)c1cnc(-c2ccccc2)nc1N(C)C the results were IMPase cell inh 5.
Screening Cc1ccc(NC(=O)c2cc(C)n(-c3ccccc3)c2C)cc1 returned IMPase cell inh 5 and p53ts 39C kill 7.1µM*.
`COc1cccc(C2C=C(c3ccc(C)cc3)Nc3c(C(=O)Nc4ccc(F)cc4)cnn32)c1OC` (stereo unspecified) gave Peg3 imprint 5%[10.9 µM], p53ts 32C tox 13%, p53ts 39C kill -7% and IkB signaling inconclusive.
For CO[C@@H]1/C=C\O[C@]2(C)Oc3c(C)c(O)c4c(O)c(c(/C=N\N5CCN(C)CC5)c(O)c4c3C2=O)NC(=O)/C(C)=C\C=C/[C@H](C)[C@H](O)[C@H](C)[C@H](O)[C@H](C)[C@H](OC(C)=O)[C@@H]1C the results were IkB signaling -1%[11.4 µM] and FLuc inh -1%[11.4 µM].
For CC(=O)Nc1ccc(-c2cc3ccccc3o2)cc1 the results were IMPase cell inh 18 and FLuc inh 4µM*.
Screening COc1ccccc1Nc1nc2ccccc2n1C returned Peg3 imprint -82%, IMPase cell inh -20, p53ts 32C tox inconclusive, p53ts 39C kill 18%, IkB signaling 2% and FLuc inh 16µM*.
For c1ccc(Cn2c(-c3ccco3)nc3nc4ccccc4nc32)cc1 the results were Peg3 imprint -75%, IMPase cell inh 13, p53ts 32C tox -11%, p53ts 39C kill -13%, IkB signaling 0% and FLuc inh -25%.
For O=C1C(C=NCc2ccco2)=C(O)c2ccccc21 the results were Peg3 imprint -55%, IMPase cell inh -4, p53ts 32C tox inconclusive, p53ts 39C kill -29%, IkB signaling inconclusive and FLuc inh 13µM*.
Screening Cc1cccc(NC(=O)c2cnc3sccn3c2=O)c1 returned Peg3 imprint -20%, p53ts 32C tox 7.9µM*, p53ts 39C kill 10µM*, IkB signaling 2% and FLuc inh 10µM*.
`CCS(=O)(=O)c1ncc(Cl)c(C(=O)N2CCN(c3cccc(Cl)c3)CC2)n1` gave Peg3 imprint -38%[10.9 µM], p53ts 32C tox 13µM*, p53ts 39C kill 2.5µM* and IkB signaling inconclusive.
O=C(NCCc1ccccc1Cl)c1ccc2c(c1)nc1n2CCCCC1 was read as Peg3 imprint -27%[10.9 µM], p53ts 32C tox 4µM*, p53ts 39C kill 2.5µM* and IkB signaling inconclusive.
For COC(=O)[C@](C)(N)Cc1ccc(O)cc1 the results were IMPase cell inh 3, p53ts 32C tox 21%, p53ts 39C kill 12%, IkB signaling -4% and FLuc inh 3%.
For COc1cccc(CSCC(=O)O)c1 the results were Peg3 imprint -6%[10.9 µM], p53ts 32C tox 0%[9.22 µM], p53ts 39C kill -5%[9.22 µM], IkB signaling 0%[11.4 µM] and FLuc inh 3%[11.4 µM].
Cc1[nH]c2ccccc2c1C1(O)C(=O)N(Cc2ccccc2)c2ccc(Br)cc21 (stereo unspecified) was read as Peg3 imprint -10%[10.9 µM], p53ts 32C tox -20%, p53ts 39C kill 13µM* and IkB signaling inconclusive.
`CO[C@@H]1/C=C\O[C@]2(C)Oc3c(C)c(O)c4c(O)c(c(CN5CCN(C)CC5)c(O)c4c3C2=O)NC(=O)/C(C)=C\C=C[C@@H](C)[C@@H](O)[C@H](C)[C@@H](O)C(C)[C@H](OC(C)=O)[C@@H]1C` (stereo partly specified) gave Peg3 imprint -2%[10.9 µM].
Screening CS(=O)(=O)c1ncc(Cl)c(C(=O)N2CCN(c3cccc(Cl)c3)CC2)n1 returned Peg3 imprint -41%[10.9 µM], p53ts 32C tox 13µM*, p53ts 39C kill 2.5µM* and IkB signaling inconclusive.
Screening OC[C@@H]1O[C@@H](n2cnc3c(NC4CCCC4)ncnc32)[C@@H](O)[C@H]1O returned IMPase cell inh 18, p53ts 32C tox 56%, p53ts 39C kill 27%, IkB signaling inconclusive and FLuc inh 2%.

Screening results as filed in PubChem BioAssay.
